# The list is not random: actives were taken first. Their share in the collection is about 4.2%.
# esBAF inh = Bmi1 luciferase reporter increase in mESCs, primary screen, esBAF inhibitor project, mouse ES cells, Bmi1 luciferase knock-in, single point | AID 602393, 2012 | 24 h; 100% = twice the neutral-well signal | reporter increase, % at 12.5 µM | 350,000 compounds, 2% hits; in the data active = activation above about 40%; inconclusive = no clear call, values can overlap the other calls;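 also: 0% = median of the plate's neutral control wells and 100% = double that signal; a rise in the Bmi1 reporter signal indicates esBAF inhibition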
# AHR activator = AHR activators, primary screen, cell-based, luminescence, luciferase reporter, human; Aryl hydrocarbon receptor (Homo sapiens), P35869; AHR-responsive luciferase reporter cells; activation, % at 5 µM; 320,000 compounds, 2.5% hits; AID 2796, 2010; in the data active = activation above about 47%;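 also: 0% = vehicle wells and 100% = reference agonist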
# Target sequence (P35869 whole entry, looked up): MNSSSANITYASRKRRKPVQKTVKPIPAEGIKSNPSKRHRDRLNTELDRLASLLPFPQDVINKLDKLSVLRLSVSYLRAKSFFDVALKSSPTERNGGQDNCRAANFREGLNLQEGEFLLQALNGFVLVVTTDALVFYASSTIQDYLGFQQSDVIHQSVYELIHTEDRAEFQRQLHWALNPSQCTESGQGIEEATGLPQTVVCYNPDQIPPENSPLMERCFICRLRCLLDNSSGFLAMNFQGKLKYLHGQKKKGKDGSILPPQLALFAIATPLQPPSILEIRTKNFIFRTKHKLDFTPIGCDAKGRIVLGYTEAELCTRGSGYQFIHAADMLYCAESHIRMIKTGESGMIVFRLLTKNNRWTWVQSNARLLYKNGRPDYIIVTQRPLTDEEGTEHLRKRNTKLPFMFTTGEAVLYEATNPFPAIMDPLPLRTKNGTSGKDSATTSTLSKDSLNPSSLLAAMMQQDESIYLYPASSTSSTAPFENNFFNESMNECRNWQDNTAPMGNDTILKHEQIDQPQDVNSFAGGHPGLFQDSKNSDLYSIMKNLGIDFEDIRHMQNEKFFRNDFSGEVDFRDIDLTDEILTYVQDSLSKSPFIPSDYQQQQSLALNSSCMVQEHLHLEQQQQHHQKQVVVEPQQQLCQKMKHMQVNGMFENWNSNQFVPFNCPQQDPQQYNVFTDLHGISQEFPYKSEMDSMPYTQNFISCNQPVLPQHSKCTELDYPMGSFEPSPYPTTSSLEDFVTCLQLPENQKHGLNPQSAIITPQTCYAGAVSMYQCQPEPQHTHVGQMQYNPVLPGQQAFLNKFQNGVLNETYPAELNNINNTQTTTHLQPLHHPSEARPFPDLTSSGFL
# MITF TRPM1 HTS = activators of MITF-driven TRPM1 promoter reporter, primary screen, cell-based, SK-MEL-5, luciferase, single point. SK-MEL-5 TRPM1-promoter luciferase, 24 h; % of positive control, neutral wells = 0. activation, % at 12.5 µM. 300,000 compounds, 0.75% hits;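 active = mean activation of at least 80% with every replicate also reaching 80%; inconclusive = mean reaches 80% but some replicate falls short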;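 also: 0% = neutral control wells and 100% = parthenolide positive control wells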
# FXN GAA850 act = FXN promoter activators, primary screen, cell-based, luciferase luminescence, HEK293 lucGAA850; HEK293 lucGAA850 FXN promoter luciferase reporter, 24 h; percent of 10 µM SAHA response; 360,000 compounds, 0.56% hits; AID 540364, 2011; activation, % at 6 µM;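 active = activation above the average of all compounds screened plus 3 SD, cutoff fixed separately per campaign, cut at about 7.5% in these data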;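 also: 0% = DMSO wells and 100% = 10 µM SAHA wells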
# Wnt act = Wnt/beta-catenin pathway activators, primary screen, cell-based, plate reader, single point | Wnt/beta-catenin reporter cell assay, activator | activation, % at 9.35 µM | 300,000 compounds, 1.2% hits; in the data active = activation above about 30%, passing the limit was not always enough; inconclusive = no clear call, values can overlap the other calls;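 also: 0% = neutral control wells and 100% = positive control wells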
# * hit, by the source's call; ? = inconclusive; . = no result given.
SMILES,esBAF inh,AHR activator,MITF TRPM1 HTS,FXN GAA850 act,Wnt act
CN1[C@@H]2c3ccc(-c4ccc(F)cc4)c(=O)n3C[C@H]1[C@H](CO)[C@H]2C(=O)N1CCCCC1,-5,.,.,.,.
CCCCNc1nc(N(C)c2ccccc2)nc(-n2ccnc2)n1,-1,61*,.,4,.
COc1cccc2cc(-c3ccnc(N)n3)oc12,45*,6,47,5,5
O=C(C[C@H]1CC[C@@H]2[C@H](COC[C@@H](O)CN2S(=O)(=O)c2ccc(F)cc2)O1)NCC1CC1,1,.,.,.,.
Cc1cc(N/N=C/c2c[nH]c3ccccc23)c2ccccc2n1,2,58*,-14,3,0
CCC(=O)N1C[C@H](C)[C@H](OC)CN(C)C(=O)c2cc(NC(=O)C3CCCCC3)ccc2OC[C@H]1C,-6,.,.,.,.
COc1ccccc1OCC(=O)N/N=C1\CCCCc2ccccc21,7,6,8,-1,4
Cc1ccc(NC(=O)c2ccc([N+](=O)[O-])cc2)cc1S(=O)(=O)N(C)C,49*,6,17,5,-1
CCOc1ccccc1NC(=O)c1cccc2ccccc12,-5,74*,.,2,0
O=C(Nc1ccc(F)cc1)N[C@@H]1CC[C@@H](CCn2cc(-c3ccccc3F)nn2)O[C@@H]1CO,14,.,.,.,.
OCc1cn(-c2ccccc2)nc1-c1cc2ccccc2o1,?,10,73,5,57*
CCCCc1cc(=O)oc2cc(C)cc(OCC(=O)Nc3cccnc3)c12,-8,51*,0,-5,-5
CC(C)CC(=O)Nc1ccc2c(c1)oc1ccccc12,62*,22,91*,4,.
CC(=O)Nc1ccc(NC(=O)Nc2ccc3c(c2)N(C)C(=O)CS3)cc1,.,2,-7,1,.
COc1ccc(-n2c(C)cc(C(=O)NC3CCCCC3)c2C)cc1,54*,4,43,6,18
C[C@H](CO)N1C[C@H](C)[C@@H](CN(C)Cc2ccc(F)cc2)Oc2ncc(C#CCN(C)C)cc2C1=O,-2,.,.,.,.
Cc1ccccc1-c1ccc2c(c1)O[C@@H](CN(C)C(=O)c1ccccn1)[C@H](C)CN([C@H](C)CO)S2(=O)=O,1,.,.,.,.
Cc1c(C(=O)Nc2nccs2)oc2c(Cl)cccc12,19,55*,6,2,15
O=C1c2cccc3cccc(c23)C(=O)N1CCN1CCN(C(=S)Nc2ccc(F)cc2)CC1,.,106*,.,.,.
CN1CCc2c(sc(NC(=O)c3ccc4ccccc4c3)c2C(N)=O)C1,-15,7,121*,3,.
C[C@H](CO)N1C[C@H](C)[C@H](CN(C)C(=O)Nc2ccc(C(F)(F)F)cc2)Oc2ccc(NC(=O)Nc3ccc4c(c3)OCO4)cc2C1=O,36,.,.,.,.
O=C(CSCc1c(F)cccc1F)Nc1ccccc1,51*,2,.,1,8
COc1ccc(/C=N/N2CCOCC2)cc1O,20,2,14,2,.
Clc1ccc(OCCSc2ncccn2)c2ccccc12,20,1,41,5,14
COc1ccc(-c2ccc(/C=C3/C(=N)N4C=CSC4=NC3=O)o2)c([N+](=O)[O-])c1,.,49*,2,-1,6
SMILES,esBAF inh,AHR activator,MITF TRPM1 HTS,FXN GAA850 act,Wnt act
NS(=O)(=O)c1ccc(CCNC(=O)c2cccc3ccccc23)cc1,-1,1,-1,-1,-2
O=C(NCC[C@@H]1CC[C@H](NS(=O)(=O)c2ccc(F)cc2)[C@@H](CO)O1)Nc1ccc(F)cc1,21,.,.,.,.
CNC[C@H]1Oc2ccc(NC(=O)NC(C)C)cc2C(=O)N([C@@H](C)CO)C[C@H]1C,1,.,.,.,.
COc1cc(C=O)ccc1OCc1ccncc1,-2,2,-1,2,-1
CCCNC(=O)[C@@H]1[C@@H](CO)[C@@H]2Cn3c(cccc3=O)[C@H]1N2S(=O)(=O)c1ccccc1F,-6,.,.,.,.
CC(=O)Nc1ccc(C(=O)CSc2cc(C)c3cccc(C)c3n2)cc1,.,66*,-5,-1,-1
Cc1cccc(NCc2nc3ccccc3n2C)c1,61*,47*,37,2,.
O=C(NC1=NCCS1)c1cc(-c2ccc(F)cc2)nc2ccccc12,.,30,41,2,.
CCC(C)C(=O)Nc1nc2ccc(OC)cc2s1 (stereo not drawn),.,-4,.,1,43*
CC(C)NC(=O)N(C)C[C@H]1Oc2cc(Br)ccc2S(=O)(=O)N([C@@H](C)CO)C[C@@H]1C,2,.,.,.,.
CO[C@@H](CN(C)S(=O)(=O)c1ccccc1)[C@H](C)CN(Cc1ccccc1Cl)[C@@H](C)CO,-5,.,.,.,.
COc1cccc(C(=O)Nc2ccc(NC(=O)c3cc4ccccc4o3)c(OC)c2)c1,6,6,.,3,-4
COc1ccc(-c2[nH]ncc2N=Nc2cc(C)cc(C)c2)cc1,.,66*,-20,-1,-14
COc1ccc(OC)c(NC(=S)N(CCc2c(C)[nH]c3ccccc23)Cc2cccs2)c1,-11,50*,-11,-3,-1
CCCn1nc2cc(C(=O)NCCc3cccs3)ccc2c1OCC,72*,26,71,2,19
CCc1ccc2nc3nc(C)cc(C)c3c(N)c2c1,0,68*,18,-6,0
CCn1cnc2c(Nc3cc(F)cc(F)c3)nc(C#N)nc21,57*,-1,70,7,26
CC(C)c1ccc(CNc2ccc3c(c2)ncn3C)cc1,21,63*,52,4,26
COc1nc(C)ccc1-c1noc(-c2ccncc2)n1,20,-1,97*,6,0
Cc1noc(C)c1NC(=O)N(C)C[C@H]1OCCCC[C@@H](C)Oc2ccc(NC(=O)NC3CCCCC3)cc2C(=O)N([C@H](C)CO)C[C@@H]1C,1,.,.,.,.
O=C(COc1ccccc1C(=O)c1cnn(-c2ccccc2)c1)Nc1ccccc1,49*,6,64,5,?
Cc1noc(C)c1NC(=O)N(C)C[C@@H]1Oc2ccc(NC(=O)C3CCCCC3)cc2C(=O)N([C@H](C)CO)C[C@H]1C,-2,.,.,.,.
O=C(c1ccccc1)N1C[C@H]2[C@@H](c3ccccc31)[C@H](CO)N2S(=O)(=O)c1ccccc1,-1,.,.,.,.
C[C@H](CO)N1C[C@H](C)[C@H](CN(C)S(=O)(=O)c2ccc(Cl)cc2)Oc2ccc(NC(=O)c3ccncc3)cc2CC1=O,3,.,.,.,.
COc1ccc(S(=O)(=O)Nc2ccc3c(c2)C(=O)N([C@@H](C)CO)C[C@@H](C)[C@H](CN(C)C(=O)c2ccccc2)OCCCC[C@@H](C)O3)cc1,7,.,.,.,.
CCC(=O)Nc1ccc2c(c1)OC[C@@H](C)N(Cc1ccccc1OC)C[C@@H](C)[C@@H](OC)CN(C)C2=O,-3,.,.,.,.
O=C(NCc1ccccc1)c1cc(-c2ccco2)on1,42*,0,50,4,9
COCCN1CCc2c(C)nc3c(-c4ccc(OC)c(OC)c4)cnn3c21,37,49*,.,4,.
COC(=O)c1c(NC(=O)c2ccc(C)cc2)csc1C,.,26,.,2,36*

# Bioassay records deposited in PubChem BioAssay by several laboratories.
